Compound activity from PubChem.
HEK293 tox: HEK 293 cell cytotoxicity; HEK 293 viability, ATP luminescence (CellTiter-Glo), 48-72 h; Potency, µM (series often up to 115 µM), without a hit: at the top dose activity change, negative = cytotoxicity, actives largely listed as inhibitors; 94,000 compounds, 6.6% hits; note: nearly all actives have a fitted effect of over 60% in size
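CellTiter-Glo luminescence (cellular ATP) was read after 48 or 72 hr of compound exposure at 37 degree Celsius. Cells were HEK 293 plated at 250 cells/well.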
NIH3T3 tox: NIH 3T3 cell cytotoxicity; NIH 3T3 viability, CellTiter-Glo ATP luminescence, 48-72 h; Potency, µM (titrated, usually from 96.7 µM), for inactives: at the highest dose activity change, negative = cytotoxicity, hits mostly inhibitors; 94,000 compounds, 4.3% hits; note: nearly all actives have a fitted effect of over 55% in size
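NIH 3T3 cells at 400 cells/well received 23 nL of compound by pintool and were incubated 48 or 72 h at 37 °C. Viability was read as ATP-coupled CellTiter-Glo luminescence.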
GPT2 inhibitor: GPT2 alanine aminotransferase inhibition | Q8TD30 | AID 1671188 | Potency, µM (titrated, usually from 57.7 µM), for the others: at the top dose activity change, negative = inhibition, usual class: inhibitors | Recombinant GPT2, coupled pyruvate oxidase/HRP Amplex Red fluorescence | 100,000 compounds, 0.25% hits; note: nearly all actives have a fitted effect of over 60% in size
Target sequence (Q8TD30 whole entry, looked up): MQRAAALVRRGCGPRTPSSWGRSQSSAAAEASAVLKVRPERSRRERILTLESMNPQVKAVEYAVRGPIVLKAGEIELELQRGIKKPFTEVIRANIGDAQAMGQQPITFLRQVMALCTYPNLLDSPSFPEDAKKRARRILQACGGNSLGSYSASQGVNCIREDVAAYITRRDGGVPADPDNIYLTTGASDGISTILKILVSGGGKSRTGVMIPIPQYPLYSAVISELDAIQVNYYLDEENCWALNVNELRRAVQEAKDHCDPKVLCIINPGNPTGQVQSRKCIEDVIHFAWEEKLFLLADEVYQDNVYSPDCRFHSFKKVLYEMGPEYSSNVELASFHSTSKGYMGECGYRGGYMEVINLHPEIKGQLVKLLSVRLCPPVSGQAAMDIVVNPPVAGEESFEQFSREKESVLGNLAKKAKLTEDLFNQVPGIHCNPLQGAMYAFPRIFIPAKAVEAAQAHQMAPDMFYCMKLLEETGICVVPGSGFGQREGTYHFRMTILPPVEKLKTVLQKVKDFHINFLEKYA
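Recombinant GPT2 (10ng/uL) with 250uM a-KG and 2mM L-alanine, 30 min at room temperature, in HEPES pH 7.5 buffer. Pyruvate detected by pyruvate oxidase/HRP/Amplex Red fluorescence after 30 min in the dark; AOA (50uM) as positive control.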
hNpr1 antagonist: blocks ANP-stimulated signaling of human Npr1 receptor; HEK293 hNpr1 GloSensor cGMP, ANP-stimulated luminescence; Potency, µM (titrated, usually from 46.3 µM), inactives show at the top dose activity change, negative = inhibition, most hits filed as inhibitors; P16066; AID 1347048; 76,000 compounds, 1.6% hits; calls by dose curve; note: nearly all actives have a fitted effect of over 60% in size
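Compound pre-incubated 30 min at room temperature on GloSensor-loaded HEK293 cells stably carrying hNpr1 and the pGS-40F cGMP biosensor. Stimulation uses hNppA at 0.1 nM final; luminescence is taken at baseline and 20 min post-agonist.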
Luciferase inh: inhibitors of firefly (Photinus pyralis) luciferase; P08659; purified P. pyralis luciferase, luminescence, biochemical; Potency, µM (highest dose often 115 µM), most hits filed as inhibitors; 76,000 compounds, 2.5% hits; AID 1347043; note: nearly all actives have a fitted effect of over 65% in size
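Luminescence read by CCD imager after adding enzyme (10nM final) to wells holding compound, titrated in qHTS. Substrates 10uM each D-luciferin and ATP; buffer 50mM Tris acetate pH 7.5, 10mM Mg acetate, Tween-20, BSA.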
Active calls of the source: *; ! = a repeat was not active; [ ] = dose if it differs, or a comment. Only some compounds are listed: those with a hit (about 10% of all), similar ones and a draw of the others. Unless noted, calls come from the whole dose curve; as a rule, active = well fitted curve in the direction sought with a large enough effect; inconclusive = small, poorly fitted or top-dose-only effect, or another doubt; inactive = no such curve, though single readings can be large; an effect the other way counts as inactive or inconclusive. % is set by controls: 0 for no effect and ±100 for the full control effect; potency is the fitted concentration of half-maximal effect.

Cc1ccccc1-c1cc(-c2ccc(=O)[nH]c2)c2cncn2c1 was read as HEK293 tox 70.8µM*, NIH3T3 tox 25.1µM*, GPT2 inhibitor 0.2%[88.5 µM], hNpr1 antagonist -11.6%[70.6 µM] and Luciferase inh inactive.
For O=[S+]1([O-])NCC2(CCN(Cc3cccc4ccccc34)C2)Nc2ccccc21 (stereo not given) the results were HEK293 tox inconclusive, NIH3T3 tox inconclusive, GPT2 inhibitor inactive, hNpr1 antagonist 2.5% and Luciferase inh inactive.
Screening Cc1ccc(C)c(-c2cc3c(=O)n(CCNC(=O)c4ccccc4Cl)ccn3n2)c1 returned HEK293 tox 44.7µM*, NIH3T3 tox 35.5µM*, GPT2 inhibitor inactive, hNpr1 antagonist -17.8% and Luciferase inh inactive.
COc1ccc(C(=O)Nc2ccc([C@@H](O)[C@H]3COCC(=O)N3CC3CCCCC3)cc2)cc1 was read as HEK293 tox 35.5µM*, NIH3T3 tox inconclusive, GPT2 inhibitor 0.6%, hNpr1 antagonist -18.7% and Luciferase inh inactive.
For Cc1cnc(CC2CCN(C(=O)COc3ccc(F)cc3)CC2)n1Cc1ccc(F)cc1 the results were HEK293 tox inconclusive, NIH3T3 tox inconclusive, GPT2 inhibitor 0.9%, hNpr1 antagonist 1.7% and Luciferase inh inactive.
O[C@@H]1C[C@@H](c2nc(-c3ccccc3)no2)N(Cc2ccc(F)cc2)C1 was read as HEK293 tox -27.9%[172 µM], NIH3T3 tox inconclusive, GPT2 inhibitor 3.2%[88.5 µM], hNpr1 antagonist 0.6%[70.6 µM] and Luciferase inh inactive.
Screening COCCNC(=O)c1ccc(OC2CCN(Cc3cccc4nonc34)CC2)c(Cl)c1 returned HEK293 tox inconclusive, NIH3T3 tox inconclusive, GPT2 inhibitor inactive, hNpr1 antagonist -1.5% and Luciferase inh inactive.
Screening CNC(=O)c1cc(C2CC2)nc2onc(C3CCCN3C(=O)NC3CCCC3)c12 (stereo not given) returned HEK293 tox inactive and NIH3T3 tox -13.7%.
Screening OCc1cccc(-c2cc(-c3ccncc3)c3cncn3c2)c1 returned HEK293 tox 25.1µM*, NIH3T3 tox 12.6µM*, GPT2 inhibitor -19.8%[88.5 µM], hNpr1 antagonist -12.7%[70.6 µM] and Luciferase inh inactive.
For COc1ccccc1-c1ccc(CN2CCC(NC(=O)C3CCCCC3)C2)cc1 (stereo not given) the results were HEK293 tox inconclusive and NIH3T3 tox 31.6µM*!.
Screening CCC(NCc1c(C(=O)N2CCCCCC2)nc2cc(C)ccn12)c1ccc(C)cc1 (stereo not given) returned HEK293 tox 17.8µM*, NIH3T3 tox 44.7µM*, GPT2 inhibitor inactive, hNpr1 antagonist -6.7% and Luciferase inh inactive.
For Cc1ccc(C(=O)NC2CCCN(c3cc(-c4ccc(Cl)cc4)[nH]n3)C2)cn1 (stereo not given) the results were HEK293 tox 28.2µM*, NIH3T3 tox inconclusive, GPT2 inhibitor inconclusive, hNpr1 antagonist -3.8% and Luciferase inh inconclusive.
COc1ccccc1Nc1ncc2c(n1)CN(C(=O)c1ccc(Cl)cc1)CCN2 was read as HEK293 tox inconclusive, NIH3T3 tox inconclusive, GPT2 inhibitor -5.2%[88.5 µM], hNpr1 antagonist -29.8%[70.6 µM] and Luciferase inh inactive.
Screening COc1ccc(S(=O)(=O)Nc2ccc(C)n(CC(=O)N(C)Cc3ccco3)c2=O)cc1 returned HEK293 tox 31.6µM*, NIH3T3 tox 2.8%, GPT2 inhibitor -0.9%, hNpr1 antagonist -1.2% and Luciferase inh inactive.
COc1ccc(C(=O)NC2CCN(c3cc(-c4ccc(Cl)cc4)[nH]n3)C2)c(C)c1 (stereo not given) was read as HEK293 tox inconclusive, NIH3T3 tox inconclusive, GPT2 inhibitor -7.0%, hNpr1 antagonist -16.3% and Luciferase inh inactive.
For O=C(Nc1ccc2ncnc(N3CCCCC3)c2c1)c1cncc(Br)c1 the results were HEK293 tox inconclusive, NIH3T3 tox -16.9%, GPT2 inhibitor 1.2%, hNpr1 antagonist -24.9% and Luciferase inh inactive.
